Test results published in PubChem BioAssay AID864 (The Scripps Research Institute Molecular Screening Center, 2007).
The other results are listed elsewhere or left out. Values without a mark were called inactive. Rule as the data show it: active = activation above about 8.4%; inactive = the rest.

Biological target: Galanin receptor type 2 (Homo sapiens) (UniProt O43603)
Experiment: activators of human galanin receptor 2 – cell-based, confirmation (AID 864);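 also: 0% = buffer-only vehicle wells and 100% = full reference agonist response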
Settings: GALR2-expressing cells, agonist activation; at 5.6 µM; stronger effect = higher value

Sequence of Galanin receptor type 2 (Homo sapiens) (O43603 whole entry, looked up): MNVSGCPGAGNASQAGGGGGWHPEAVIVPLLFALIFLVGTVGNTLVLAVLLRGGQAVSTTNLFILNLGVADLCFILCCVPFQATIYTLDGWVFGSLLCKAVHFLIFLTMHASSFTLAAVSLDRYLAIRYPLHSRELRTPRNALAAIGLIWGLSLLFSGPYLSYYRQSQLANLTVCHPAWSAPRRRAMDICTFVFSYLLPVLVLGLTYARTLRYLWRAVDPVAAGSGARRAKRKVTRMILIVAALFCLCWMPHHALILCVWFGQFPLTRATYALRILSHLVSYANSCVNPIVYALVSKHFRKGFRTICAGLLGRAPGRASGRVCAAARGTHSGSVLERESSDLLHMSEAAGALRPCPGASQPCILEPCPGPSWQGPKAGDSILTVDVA

Cc1cccc(N2C(=O)NC(=O)/C(=C\c3cnn(-c4ccccc4)c3)C2=O)c1
activation: -0.18%
